Values joined by “and” are separate entries in the source; they are usually repeats but may differ in a detail not shown here. Equal values may be shown once. Records with an inconclusive call do not appear. A call without a number means that no potency is given here. Where a structure was tested more than once in an assay, its records may differ in their call. Active and inactive are the calls of the source. Calls follow the shape of the dose curve; as a rule, active = well fitted activation curve with a large enough effect in the repeat runs; inconclusive = weak or mixed curves; inactive = flat fitted curve, though single readings scatter.
Potency is read from the fitted curve at half-maximal effect.

This assay in a line: A CellTox Green Cytotoxicity Assay to monitor cytotoxicity in HEK293 cells - 40 hour (AID 1224871). Also: nearly all actives have a fitted effect of over 45% in size. Conditions: CellTox Green fluorescence; series mostly up to 76.8 µM; cytotoxicity increase: at the top concentration. An excerpt:
National Center for Advancing Translational Sciences [NCATS]
NIH Chemical Genomics Center [NCGC]
U.S. Environmental Protection Agency [EPA]
National Institutes of Environmental Health Sciences [NIEHS]
National Toxicology Program [NTP]
Cell-based models are critical for drug discovery. Determining the natural cytotoxic effects resulting from test compounds is an essential research activity. A CellTox Green Cytotoxicity Assay to monitor cytotoxicity in real time of continues cell culture during 40 hours of the compound treatment was used to screen Tox21 10K library compounds in Hek293 cells. CellTox Green Cytotoxicity Assay is a nonlytic, homogeneous, biofluorescent method to measure cytotoxicity in cell culture after experimental manipulation. The assay system uses a proprietary asymmetric cyanine dye that is excluded from viable cells but preferentially stains the dead cell's DNA. […] Viable cells produce no appreciable increases in fluorescence. Therefore, the fluorescence signal produced by the binding interaction with dead cell DNA is proportional to cytotoxicity.
The mixture of Hek293 cell suspension and reagents were dispensed at 600cells/6 ul/well in 1536-well tissue culture treated black solid bottom plates using a Multidrop dispenser. After the assay plates were incubated at a 37 C/5% CO2 incubator for 5 hours, 23 nL of compounds dissolved in DMSO, positive and negative controls was transferred to the assay plate by a pintool work station. The plates were incubated at 37 C for 40 hours. The fluorescence intensity were measured at 0h, 8h, 16h, 24h, 32h and 40h time points using ViewLux plate reader during compound treatment.
Regarding `NC(=S)Nc1ccccc1`, the Potency was 49.8 µM (active) and inactive.

Take `O=S(=O)(Oc1ccc(Cl)cc1)c1ccc(Cl)cc1`: the Potency entry was “inactive”.

For `CCCCNC(=O)n1c(NC(=O)OC)nc2ccccc21`, the Potency entry was “inactive”.

As for `Cc1c(COC(=O)[C@@H]2[C@H](/C=C(\Cl)C(F)(F)F)C2(C)C)cccc1-c1ccccc1`, the Potency result is “inactive”.

Take `CNC(=O)N(C)c1nnc(C(C)(C)C)s1`: the Potency result was “inactive”.

Regarding `COc1ccc(C=O)cc1`, the Potency entry is “inactive”.

Turning to `C[C@]12CCC(=O)C[C@@H]1CC[C@@H]1[C@@H]2CC[C@]2(C)[C@@H](O)CC[C@@H]12`, the Potency is 43.1 µM (active) and inactive.

With `CCN(CC)C(=O)/C(Cl)=C(\C)OP(=O)(OC)OC`, the Potency result is “inactive”.

As for `COc1ccc(C(CN(C)C)C2(O)CCCCC2)cc1` (stereo not given), the Potency entry was “inactive”.

Turning to `CCN(CC)N=O`, the Potency entry was “inactive”.

`CC(O)CCO` (stereo not given): the Potency entry is “inactive”.

As for `c1ccc(-c2cccc(-c3ccccc3)c2)cc1`, the Potency result is “inactive”.

Turning to `CCCCCCCCOC(=O)c1ccccc1C(=O)OCCCCCCCC`, the Potency entry was “inactive”.

Turning to `CC(C)(c1cc(Cl)c(O)c(Cl)c1)c1cc(Cl)c(O)c(Cl)c1`, the “cytotoxicity increase” value was 16.7% (inactive).

Regarding `CC(C)=CC1C(C(=O)OCc2coc(Cc3ccccc3)c2)C1(C)C` (stereo not given), the Potency result was “inactive”.

In the case of `C#CCOS(=O)OC1CCCCC1Oc1ccc(C(C)(C)C)cc1` (stereo not given), the Potency is 21.9 µM (active).

Regarding `S=C1NCCN1`, the Potency entry was “inactive”.

`CNC(=O)Oc1cccc2c1OC(C)(C)O2`: the “cytotoxicity increase” value is -0.344% (inactive).

For `Cc1ccc(OP(=O)(Oc2ccc(C)cc2)Oc2ccc(C)cc2)cc1`, the Potency entry is “inactive”.

On to `CCC(C)c1cc([N+](=O)[O-])cc([N+](=O)[O-])c1O` (stereo not given), for which the Potency entry was “inactive”.

In the case of `CN(C)c1ccc(C(=O)c2ccc(N(C)C)cc2)cc1`, the Potency entry is “inactive”.

Turning to `O=Cc1ccco1`, the Potency was 21.1 µM (active).

With `CCCCOCCOP(=O)(OCCOCCCC)OCCOCCCC`, the Potency result was “inactive”.

As to `Oc1cc(Cl)ccc1Oc1ccc(Cl)cc1Cl`, the Potency was 44.7 µM (active).

With `CCCCCCOC(=O)c1ccccc1C(=O)OCCCCCC`, the Potency entry was “inactive”.

As for `CC1(C)C(C=C(Cl)Cl)C1C(=O)OC(C#N)c1cccc(Oc2ccccc2)c1` (stereo not given), the Potency result was “inactive”.

For the compound `CCOc1cc(C=O)ccc1O`, the Potency entry was “inactive”.

For the compound `C=CC(=O)OCCO`, the “cytotoxicity increase” value was 0.206% (inactive).

Regarding `O=[N+]([O-])c1c(Cl)c(Cl)c(Cl)c(Cl)c1Cl`, the Potency was 21.8 µM (active) and inactive.

As to `CCC(C)(C)c1ccc(O)cc1`, the Potency was 49.5 µM (active) and 43.6 µM (active).

On to `CC(C)NC(C)C`, for which the Potency result is “inactive”.

For the compound `CCN(N=O)C(N)=O`, the Potency result is “inactive”.

With `O=C1C=CC(=O)C=C1`, the Potency result was “inactive”.

For the compound `c1nc[nH]n1`, the Potency entry is “inactive”.

As to `CN(C)C(=O)Nc1ccc(Cl)cc1`, the Potency entry is “inactive”.

With `CC(C)(C)c1ccccc1O`, the Potency is 39.4 µM (active).

With `Nc1ccc(Cl)c(Cl)c1`, the Potency entry was “inactive”.

On to `c1ccc(NNc2ccccc2)cc1`, for which the Potency is 24.5 µM (active).

Consider `CCC(CC)Nc1c([N+](=O)[O-])cc(C)c(C)c1[N+](=O)[O-]`, for which the Potency entry is “inactive”.

For `NNC(N)=S`, the Potency result was “inactive”.

The values above are taken from PubChem BioAssay (Tox21).
